Experimental data from PubChem BioAssay (Tox21).
Records with an inconclusive call do not appear. The source made the active and inactive calls. Calls follow the shape of the dose curve; as a rule, active = well fitted curve in the direction sought with a large enough effect in the repeat runs; inconclusive = weak or mixed curves; inactive = no such curve, though single readings can be large; an effect the other way counts as inactive or inconclusive.

Key:
[1] = qHTS assay for identifying genotoxic compounds that show differential cytotoxicity against isogenic chicken DT40 cell lines with known DNA damage response pathways - wild type cell line (AID 743012); details: DT40 wild type chicken cells viability, CellTiter-Glo, 40 h; series mostly up to 68.4 µM; also: nearly all actives have a fitted effect of over 60% in size
Source text: U.S. Tox21 Program National Center for Advancing Translational Sciences [NCATS] NIH Chemical Genomics Center [NCGC] U.S. Environmental Protection Agency [EPA] National Institutes of Environmental Health Sciences [NIEHS] National Toxicology Program [NTP] U.S. Food and Drug Administration [FDA] Tox21 Assay Overview: DNA repair pathways play a critical role in cellular homeostasis by repairing DNA damage induced by endogenous processes and xenobiotics. Isogenic chicken DT40 cell lines deficient in different DNA repair pathways can be used to identify genotoxic compounds and aid in characterizing the nature of the DNA damage induced. Two DNA repair-deficient cell lines with disrupted genes, Rad54/Ku70 or Rev3, were used to screen the Tox21 10K compound library. […]
Tox21 Assay Protocol Summary: 300 DT40 wild type cells in 5 uL/well were dispensed into white, solid-bottom 1536-well plates using a Multidrop Combi (ThermoFisher Scientific, Waltham, MA) dispenser. […] After 5 uL per well of CellTiter-Glo reagent was added into each well of the assay plates, the plates were incubated for 30 min at room temperature and the luminescence intensity of the plates was measured using a ViewLux (PerkinElmer, Shelton, CT) plate reader.

[2] = qHTS assay for identifying genotoxic compounds that show differential cytotoxicity against isogenic chicken DT40 cell lines with known DNA damage response pathways - Rev3 mutant cell line (AID 743014); details: chicken DT40 Rev3-/- viability, CellTiter-Glo, 40 h; series mostly up to 68.4 µM; also: nearly all actives have a fitted effect of over 55% in size
[3] = qHTS assay for identifying genotoxic compounds that show differential cytotoxicity against isogenic chicken DT40 cell lines with known DNA damage response pathways - Rad54/Ku70 mutant cell line (AID 743015); details: DT40 Rad54/Ku70 mutant viability, CellTiter-Glo, 40 h; series mostly up to 66.8 µM; also: nearly all actives have a fitted effect of over 60% in size

Measured: Potency
Potency is read from the fitted curve at half-maximal effect.

COC(=O)[C@]12CCC(C)(C)C[C@H]1[C@H]1C(=O)C=C3[C@@]4(C)C=C(C#N)C(=O)C(C)(C)[C@@H]4CC[C@@]3(C)[C@]1(C)CC2
active: [1] 596 nM | [2] 841 nM | [3] 596 nM
